Screening data deposited in PubChem BioAssay by National Center for Advancing Translational Sciences (NCATS).
Only a selection was taken, and hits are over-represented in it overall.
HT1080-NT tox: kills 2HG-producing HT-1080-NT fibrosarcoma cells; Potency, µM (doses to about 46.1 µM), for the others: top-dose activity, negative = less viability, actives largely listed as cytotoxic; actives 1.6% (n = 360,000); HT-1080-NT fibrosarcoma viability, CellTiter-Glo ATP luminescence, 48 h; AID 686970;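 further: NT is the 2HG producing partner of a matched IDH1 knockdown line; potency means the concentration at half of the fitted maximal effect; 0% = DMSO-treated cells and -100% = media-only wells without cells; nearly all actives have a fitted effect of over 55% in size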
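Toxicity toward the 2HG-producing NT line was scored as %Activity, normalised to DMSO and no-cell wells, from CellTiter-Glo luminescence after 48 hours' treatment.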
ALOX12 inh: ALOX12 (human) lipoxygenase inhibition; P18054; purified 12hLO, xylenol orange hydroperoxide absorbance; Potency, µM (titrated, usually from 108 µM), inactives show top-dose activity change, negative = inhibition, actives largely listed as inhibitors; actives 1.1% (n = 580,000); further: potency means the concentration at half of the fitted maximal effect
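Hydroperoxide product was detected by ferrous iron/xylenol orange as the 573 to 405 nm absorbance ratio. Arachidonic acid at 40 uM (final) was turned over for 30 min at room temperature by 150 nM human 12hLO, pH 7.0 Hepes buffer, after 15 min compound preincubation.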
IL-1B inflam inh: blocks inflammasome-driven IL-1 beta release; THP-1 LPS/ATP IL-1B secretion, AlphaLISA, 16 h; active compounds read low; activity change, % at 57.5 µM; actives 4.7% (n = 360,000); in the data active means activity change below about -50%; inconclusive means mostly about -30% to -49%
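Secreted IL-1B measured by AlphaLISA bead assay after 16 h compound exposure of THP-1 cells; compounds (final up to 57.5 uM) added 1 h before LPS (250 ng/mL) and ATP (1.25 mM) stimulation; lower signal means less secretion.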
DT40 TDP1 CPT: DT40-hTDP1 cell growth loss with CPT; chicken DT40 Tdp1-/-;hTDP1 cells + 20 nM CPT, ATP luminescence, 48 h; Potency, µM (top dose mostly 46.2 µM), for inactives: top-dose activity change, negative = growth inhibition, actives largely listed as inhibitors; actives 12% (n = 420,000); AID 686979; further: potency means the concentration at half of the fitted maximal effect; nearly all actives have a fitted effect of over 55% in size
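Chicken DT40 Tdp1-/- cells complemented with human TDP1, 400 cells/well, exposed to compounds plus 20 nM camptothecin for at least 48 h at 37 C; viability read as ATP content by CellTiter-Glo luminescence.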
TDP1 cell noCPT: qHTS for Inhibitors of human tyrosyl-DNA phosphodiesterase 1 (TDP1): qHTS in cells in absence of CPT; DT40 Tdp1-/- hTDP1 cells, no CPT, ATP luminescence, 48 h; Potency, µM (highest dose often 46.2 µM), for the others: at the highest dose activity change, negative = growth inhibition, most hits filed as inhibitors; actives 15% (n = 420,000); further: potency means the concentration at half of the fitted maximal effect; nearly all actives have a fitted effect of over 55% in size
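Growth kinetics read by CellTiter-Glo luminescence after ≥48 hr at 37 °C. Cells: DT40 Tdp1-/- stably carrying human TDP1, 400 per well, compound exposure in the absence of CPT (DMSO vehicle).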
HT1080 IDH1KD tx: kills HT-1080 cells with IDH1 knockdown | actives 2% (n = 360,000) | HT-1080 IDH1 knockdown viability, ATP luminescence, 48 h | AID 686971 | Potency, µM (series often up to 46.1 µM), without a hit: top-dose activity, negative = toxicity, actives largely listed as cytotoxic;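 further: potency means the concentration at half of the fitted maximal effect; 0% = DMSO wells and -100% = cell-free medium wells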
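After a 2 h attachment period, IDH1KD HT-1080 cells took pin-transferred compound for 48 h at 37 °C; ATP-based luminescence after 10 min room-temperature reagent incubation reported viability.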
Starred values were filed as active, the others as inactive; ? = inconclusive; / = not tested or not shown; [ ] = dose if it differs, or a comment. Unless noted, the call rests on the fitted dose curve; in most records, active means well fitted curve in the direction sought with a large enough effect; inconclusive means small, poorly fitted or top-dose-only effect, or another doubt; inactive means no such curve, though single readings can be large; an effect the other way counts as inactive or inconclusive. Unless noted, on the % scale 0 is the no-effect control and ±100 the full control effect.

SMILES | HT1080-NT tox | ALOX12 inh | IL-1B inflam inh | DT40 TDP1 CPT | TDP1 cell noCPT | HT1080 IDH1KD tx
O=C(NCc1ccccc1)C(C(=O)c1ccc(F)cc1)n1ccccc1=O (stereo unspecified) | -4.0% | 0.0% | -4.2 | ? | -20.6% | 6.8%
C=C1C(=O)[C@]23C[C@H]1CCC2[C@]1(C)CCC[C@@](C)(C(=O)O)C1C[C@@H]3O (stereo partly specified) | 4.11µM* | -2.3% | -121.4* | 1.46µM* | 1.64µM* | 2.31µM*
COc1ccc2c(c1)[C@H]1[C@H](CO2)[C@H](c2ccccc2)[C@]2(C)C(=O)Nc3ccc(Br)cc3C(=O)N12 | -0.1% | -21.5% | ? | 16.4µM* | ? | -10.3%
CCCOC(=O)c1ccc(NC(=O)/C=C/c2cccs2)cc1 | -11.8% | -7.8% | -11.1 | ? | 18.4µM* | -21.2%
O=C(COc1ccc(Br)cc1CO)Nc1ccc(S(=O)(=O)N2CCCC2)cc1 | -3.9% | -15.2% | -57.3* | ? | ? | -19.0%
CCCCc1cc(=O)oc2cc(OC(C)C(=O)NCc3cccnc3)ccc12 (stereo unspecified) | / | -2.9% | / | / | / | /
O=c1[nH]c2ccccc2cc1CN(Cc1cccnc1)S(=O)(=O)c1ccc(Cl)cc1 | -12.8% | 18.3% | -60.6* | ? | 25.9µM* | -15.5%
Cc1cc(C)c(C)c(S(=O)(=O)NCc2ccncc2)c1C | -10.3% | -3.8% | -3.7 | 20.6µM* | 13µM* | ?
COc1ccc(/C=N/N(c2ccccc2)c2ccccc2)cc1O | -1.2% | ? | -24.9 | -1.7% | 5.4% | -6.0%
O=[N+]([O-])c1ccc(Br)c(CN2CCN(c3ncc(Cc4ccccc4)cn3)CC2)c1 | -9.5% | -20.0% | 59.6 | ? | 20.6µM* | -19.8%
O=C(Cn1sc2ccccc2c1=O)Nc1ccc(Cl)cc1 | ? | -106.0% | -105.3* | 5.17µM* | 2.59µM* | -21.3%
O=[N+]([O-])/C=C\c1ccc(N2CCCC2)c(F)c1 | ? | / | -55.5* | 7.31µM* | 2.59µM* | 3.26µM*
Nc1nonc1C(=O)N/N=C/c1ccc(-c2cccc([N+](=O)[O-])c2)o1 | 0.7% | -22.2% | 18.7 | -22.7% | ? | -4.0%
COc1ccc(C(=O)Oc2ccc(Cl)cc2C)cc1OC | / | -19.9% | / | / | / | /
COc1ccc(S(=O)(=O)N2CCOCC2)cc1NC(=O)CCNC(=O)c1ccc([N+](=O)[O-])cc1 | -3.1%[9.24 µM] | ? | -20.0 | ? | 7.31µM* | 5.8µM*
O=C(NNc1ccccc1[N+](=O)[O-])NC1CCCCC1 | -10.4% | -7.8% | -6.1 | -4.0% | -23.6% | -0.4%
CC(C)c1nncn1C1CCN(C(=O)c2cc(-c3cccs3)[nH]n2)C1 (stereo unspecified) | / | 4.9% | / | / | / | /
Cc1cccc(C)c1NC(=O)c1c[nH]c2ccccc12 | -19.3% | ? | -21.1 | 18.4µM* | 25.9µM* | -25.3%
O=C(Cn1c(SCc2ccccc2F)nc2cccnc21)Nc1ccc(F)c(Cl)c1 | / | -8.9% | / | ? | ? | /
Cc1ccc(Sc2cccc(Cl)n2)cc1 | / | -26.0% | / | / | / | /
COc1ccc(Nc2nc(-c3cccs3)nc3ccccc23)cc1 | ? | ? | -2.9 | ? | 23.1µM* | ?
COc1ccc(N=c2nc(-c3ccccc3)n(-c3ccc(C)cc3)s2)cc1 | / | / | / | 4.47µM* | 3.16µM* | /
C=C(C)COc1ccc2c(C)c(CC(=O)OC)c(=O)oc2c1C | -12.9% | / | -16.1 | 18.4µM* | 11.6µM* | -20.4%
COc1ccc(NC(=O)c2sc3nc4c(cc3c2N)CCCCCC4)c(OC)c1 | / | -17.9% | / | ? | ? | /
